The whole screen tested about 68,000 compounds, of which about 2,700 (4%) showed an effect of 50% or more. Only a selection was taken, and strong results are over-represented in it overall.
These compounds were tested on Plasmodium berghei (assay: Screen against P. berghei liver stage (PbLuc), transformed with Luciferase, at 2uM). Details: tested at 2 uM.
Format: functional, HepG2

| Structure (SMILES) | INHIBITION [%] |
| --- | --- |
| O=C(c1ccc(NC2CC2)nc1)N1CCCC(n2cccn2)C1 (stereo unspecified) | 54.85 |
| O=C(Cc1ccccn1)N1CCc2ncnc(N3CCCC3)c2CC1 | -3.19 |
| O=C(NCC1CCCCC1)N1C[C@@H]2C[C@@H]1CN2 | -3.1 |
| CCS(=O)(=O)N1CCc2cc(C(=O)N(C)C)c(NCC3CC3)nc2CC1 | 27.08 |
| Cc1nnc(C(C)NCC2(c3ccc(F)cc3)CCCCC2)o1 (stereo unspecified) | -55.34 |
| Cc1ccc(CN2CC[C@H]3CO[C@H](CN(C)C)[C@H]3C2)o1 | -5.44 |
| CCS(=O)(=O)N1CCOC2(CCCN(c3cccc(C#N)c3)C2)C1 (stereo unspecified) | 56.76 |
| COc1ccc(C)cc1CN(C)CCCNS(C)(=O)=O | -81.99 |
| CCC1CN(CC(=O)NCCN(CC)CC)c2ccccc2S1 (stereo unspecified) | 18.23 |
| CCCC(=O)N1CCC(c2nn(C)c(=O)n2-c2ccccc2)CC1 | 60.64 |
| CCS(=O)(=O)N1CCCCC1c1nc(C(C)C)no1 (stereo unspecified) | -28.84 |
| CN(Cc1ccc2nsnc2c1)CC1(O)CNCCOC1 (stereo unspecified) | -1.57 |
| CC(Cn1cccn1)NCc1nc(-c2cccnc2)no1 (stereo unspecified) | -15.36 |
| Cc1cc(CNCc2c(C(C)C)nn(C)c2N2CCOCC2)no1 | 22.16 |
| Cc1nnc([C@]23COC[C@H]2CN(Cc2cccs2)C3)o1 | 27.73 |
| CC(=O)NCCC1CCCCN1S(=O)(=O)c1cccc(Cl)c1 (stereo unspecified) | -12.13 |
| CCN1CCc2[nH]cnc2C12CCN(c1ccc(Cl)c(C(=O)O)n1)CC2 | -3.87 |
| Cc1cc(NC(=O)c2ccc(-n3ncc(C#N)c3N)cc2)n(C)n1 | -28.98 |
| CC(NC(=O)NCCN1CCCC1)c1nncn1C (stereo unspecified) | 21.83 |
| c1cnn(CC2CN(CCc3ccncc3)CCO2)c1 (stereo unspecified) | 17.11 |
| CN1CC(=O)N(c2ccsc2)CC12CCN(C(=O)c1ccc[nH]1)C2 (stereo unspecified) | 53.98 |
| CCC(CC)c1cc(CNC(=O)N2CCCC(C(=O)NC)C2)on1 (stereo unspecified) | 59.8 |

| Structure (SMILES) | INHIBITION [%] |
| --- | --- |
| COc1ccc(CCN2C(=O)O[C@@H]3CN(C)C[C@@H]32)cc1 | -7.29 |
| Cc1noc(CNC(=O)[C@@H](C)NC(=O)OC(C)(C)C)n1 | -29.78 |
| CN(C)C(=O)NC1COC2(CCN(Cc3ccccc3)CC2)C1 (stereo unspecified) | 0.14 |
| CC(CO)N(C)C(=O)c1cn(-c2ccc(Br)cc2)cn1 (stereo unspecified) | -33.03 |
| NC(=O)C1CCCN1c1cc(N2CCc3ccccc3C2)ncn1 (stereo unspecified) | -4.95 |
| CN(C)C(=O)COC1COC2(CCN(c3cnccn3)CC2)C1 (stereo unspecified) | -16.53 |
| COc1ccccc1CN(CC1CCCO1)C(=O)c1scnc1C (stereo unspecified) | 21.54 |
| CCCN1CCCn2nc(CNS(=O)(=O)c3cccc(F)c3)cc2C1 | 39.28 |
| CN(CC(=O)N1CCC(COc2ccccc2)CC1)c1cnccn1 | 52.47 |
| O=C(Nc1ccc(F)cc1)N1CCN(Cc2noc(C3CC3)n2)CC1 | 24.65 |
| Cn1nccc1-c1nc2c(cc1C(=O)O)CCN(C(=O)C1CC1)CC2 | -28.2 |
| O=C(c1cncs1)N1CCOCC(Cc2ccccn2)C1 (stereo unspecified) | -11.3 |
| Cc1cnc(N2C(=O)CSC2c2ccc(N(C)C)cc2)s1 (stereo unspecified) | -8.23 |
| Cn1cc(C(=O)NCc2cn3c(n2)CN(Cc2ccccn2)CC3)cn1 | 53.98 |
| COc1nc2ccccc2cc1C1CC(=O)Nc2n[nH]c(C3CCC3)c21 (stereo unspecified) | 13.51 |
| Cc1cccc2nc(CSCC(=O)Nc3nnc(C(C)C)s3)cc(=O)n12 | 52.21 |
| Cc1ncc(-c2ccnc(NCCO)n2)c(C2CCCCC2)n1 | -38.58 |
| CN(C)C[C@H]1C[C@@H]2CN(C(=O)c3ccco3)C[C@@H]2O1 | 10.49 |
| CC(C)(C)c1nc(CN2CCc3onc(-c4cccc(F)c4)c3C2)no1 | -7.68 |
| COc1cccc2c1ccn2CCNC(=O)CC(C)C | -55.67 |
| Cc1cc(C)nc(N2CCOC(C)(C(=O)N(C)C)C2)n1 (stereo unspecified) | 19 |
| O=C(CO)N1CCCC2(CCN(c3ccsc3)C2=O)C1 (stereo unspecified) | 55.21 |

| Structure (SMILES) | INHIBITION [%] |
| --- | --- |
| NC(=O)COc1ccc(CNCc2ccc(F)c(F)c2)cc1 | -52.95 |
| CC(C)NC(=O)N1CCC2(CC1)C(=O)NCCN2Cc1ccccc1 | 5.69 |
| C=c1ccoc1=C1NN=C(CNCCn2cccn2)O1 | 58.49 |
| FC(F)(F)c1n[nH]c2c1CN(Cc1cn3ccccc3n1)CC2 | -7.14 |
| C[C@@H](NC(=O)c1cnccn1)c1c(-c2ccc(F)cc2)noc1C(=O)O | 34.79 |
| CC(C)c1noc(C(C)N2CCN(Cc3cccs3)CC2)n1 (stereo unspecified) | 41.76 |
| COCCN1CCCn2cnc(CNC3CCCC3)c2C1 | -24.29 |
| CCn1cc(NC(=O)C2CCN(Cc3noc(C4CC4)n3)CC2)cn1 | 66.2 |
| Clc1cccc(C[C@@H]2NCCC[C@@H]2Nc2ccccc2)c1 | 33.95 |
| CN1CCN(CC(NCc2ccc(F)cc2)c2ccccc2)CC1 (stereo unspecified) | 58.29 |
| Cc1cccc(NC(=O)[C@@H]2CCCN2CC(=O)Nc2ccccc2)n1 | -32.35 |
| CN1CCC(c2nc3ccc(-c4cccc(F)c4)cn3n2)CC1 | 20.41 |
| Cc1ccc(CCN2CCC(N(C)Cc3noc(C4CC4)n3)C2)cc1 (stereo unspecified) | 54.85 |
| CCCc1nc(C)c(C(=O)NS(=O)(=O)c2cccnc2)s1 | -25.2 |
| Cn1c(CN2CCOC[C@H]2c2nc(C(C)(C)C)co2)nc2ccccc21 | -39.35 |
| Cc1ccc(NC2CCN(C(=O)CC3CCCO3)CC2)nn1 (stereo unspecified) | -3.38 |
| CCCN1C[C@@H]2CC[C@H]1CN(Cc1ccc(-n3cccn3)cc1)C2 | 47.25 |
| CCNc1ncc(CN2C[C@H](C3CC3)[C@@H](N)C2)cn1 | -35.18 |
| CC(C)NS(=O)(=O)c1cc(C(=O)O)cc(-c2ccccc2C#N)c1 | -10.44 |
| O=C(NC1CC1)c1cc(NC(=O)N2CCSCC2)ccc1Cl | 31.51 |
| Cc1cc(N(C)C)nc(C2COCCN2Cc2csc(C)n2)n1 (stereo unspecified) | -27.45 |
| Cc1ncc(CN(C)C(=O)Nc2cccc(C(=O)N3CCOCC3)c2)s1 | 15.68 |

| Structure (SMILES) | INHIBITION [%] |
| --- | --- |
| CN1C(=O)[C@@H]2CC[C@H]1CN(c1ncnc3ccsc13)C2 | 14.82 |
| Cc1nc(C)c(S(=O)(=O)NC(=O)c2sccc2C)s1 | 24.23 |
| CC(C)c1ccc(OCCC(=O)N2CCCC(C(N)=O)C2)cc1 (stereo unspecified) | 52.47 |
| O=C(NCc1ccc(Br)c(F)c1)Nc1cn[nH]c1 | 2.31 |
| Cc1nn(C)c(Cl)c1C1CCCN1CC(=O)N1CCCCC1 (stereo unspecified) | -0.9 |
| CSCC(=O)N1CCCN(c2ccccc2C)CC1 | 2.91 |
| Cc1cccc(CN2C[C@@H]3CN(C(=O)C4CC=CC4)C[C@@H]3C2=O)n1 | 54.01 |
| CCS(=O)(=O)N1C[C@H]2CC[C@](O)(c3ccc(C)cc3)[C@H]2C1 | 38.23 |
| CC(C)Nc1nc(-c2ccccc2)nc2c1CCN(C(=O)CC#N)CC2 | 27.22 |
| CCC(=O)N1CCC2(COCc3cnc(N4CCOCC4)nc32)C1 (stereo unspecified) | 35.84 |
| CN1CCCCC1Cc1nc2c(cc1C(N)=O)CCC2 (stereo unspecified) | 62.39 |
| CO[C@H]1CN(C(=O)OC(C)(C)C)CC1NCc1ccco1 (stereo partly specified) | 32.73 |
| O=C(NCc1ccccc1)NCC1CCN(Cc2ccsc2)CC1 | 51 |
| CCCC1(CO)CCCN(C(=O)CNC(C)=O)C1 (stereo unspecified) | 15.27 |
| Cc1ccc(-c2noc(CN3CCOC(CN(C)C)C3)n2)cc1F (stereo unspecified) | -19.76 |
| c1csc(COC[C@H]2CCC[C@]23CN(Cc2ccoc2)CCO3)n1 | 36.29 |
| c1cn(-c2ccc(CN3CCOC(Cn4cncn4)C3)cc2)cn1 (stereo unspecified) | 40.88 |
| CCCN1CCN(C(=O)c2ccn(COc3ccc(F)cc3)n2)CC1 | -15.49 |
| N[C@H]1CN(C(=O)Cc2cc(F)cc(Cl)c2)C[C@@H]1C1CC1 | 55.39 |
| CC(C)C1=NOC(c2nc(Cc3ccccc3)no2)C1 (stereo unspecified) | 50.46 |
| CN1C[C@@H](N)C[C@H]1C(=O)N1CCC(Cc2ccc(F)cc2)CC1 | 29.87 |
| Cc1ccccc1OCC(=O)N1CCN(C2CCOC2=O)CC1 (stereo unspecified) | -42.29 |

| Structure (SMILES) | INHIBITION [%] |
| --- | --- |
| c1ccc(NCc2ccc(Cn3ccnc3)cc2)nc1 | 17.64 |
| CCNC(=O)C(C)Oc1ccc(N(C)S(C)(=O)=O)cc1 (stereo unspecified) | 33.26 |
| CCN1CC2(CC1=O)CN(C(C)=O)CCN(C(=O)NC)C2 (stereo unspecified) | -17.59 |
| Cn1cc(N2CCC(NC(=O)c3c(F)cccc3F)C2=O)cn1 (stereo unspecified) | 31.98 |
| COCC1CN(C(=O)c2ccnnc2)Cc2c1cnn2C (stereo unspecified) | 6.57 |
| CC(C)S(=O)(=O)N1CCCC(c2nccn2Cc2cccnc2)C1 (stereo unspecified) | -7.66 |
| COc1cc2c(cc1CN1CCn3c(CO)nnc3C1)CCC2 | 16.14 |
| CCc1nc(CN2CCN(C(=O)c3cc(C)no3)CC2)cs1 | 36.73 |
| Cc1cnn(CC2CN(Cc3nc(C4CC4)no3)CCO2)c1 (stereo unspecified) | -18.67 |
| COCCN1CCN(Cc2csc(-c3cnn(C)c3)n2)CC1 | -20.82 |
| COc1ccc(SC(C)C(=O)N2CCC(NC(=O)C3CC3)CC2)cc1 (stereo unspecified) | 61.74 |
| CN(Cc1ccncc1)C1CC2(CCN(c3ncccn3)CC2)C1 | 36.48 |
| COCC1CN(CC2CC2)Cc2nn(C)cc21 (stereo unspecified) | 30.38 |
| CCN(CCC1CCN(C(=O)NCc2nncn2CC)CC1)CC1CC1 | 56.4 |
| Cc1cccc(CN2CCN(C(=O)c3cnc(C)[nH]c3=O)CC2)c1 | 43.15 |
| O=C1NC2(CCN(Cc3cccnc3)CC2)CC1c1cccnc1 (stereo unspecified) | -22.79 |
| O=C(CCc1cc(Cl)no1)N1CCC(c2cc3ncccc3cn2)CC1 | 15.72 |
| CC[C@H]1N(CC2CCOCC2)CCC[C@]12CCC(=O)N2 | 65.91 |

From ChEMBL document CHEMBL4513216, “Probing the Open Global Health Chemical Diversity Library for Multistage-Active Starting Points for Next-Generation Antimalarials” (ACS Infect Dis, 2020)
